Reporter fold induction data for 5 targets are collected here from the supplement of paper PMC3616981.

Compound in the experiment: CC(C)c1cccc(C(C)C)c1N1C(=O)c2ccc(O)cc2C1=O
The experiment can be described thus: reporter fold induction vs vehicle; higher = higher reporter activity. The method, then: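 Attagene multiplexed transcription-factor reporter assay (48 cis response elements and 25 trans nuclear-receptor constructs) treated with 5HPP-33 at 8 concentrations (0.091–200 µM). The response is fold induction of reporter activity relative to vehicle control. Cell line and time not stated in the paper; tested in ToxCast Phase II for this study.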

Take STAT3_CIS: the reporter fold induction (0.091 µM) came out at 1.05; the reporter fold induction (0.274 µM) was found to be 1; the reporter fold induction (0.823 µM) was found to be 0.995; the reporter fold induction (2.469 µM) came out at 0.975; the reporter fold induction (7.407 µM) amounted to 0.977; the reporter fold induction (22.22 µM) was found to be 1.15. Further, the reporter fold induction worked out at 1.02 (66.67 µM) and 0.913 (200 µM).

Turning to PBREM_CIS, the reporter fold induction by setting is: (0.091 µM) 1.05; (0.274 µM) 1.04; (0.823 µM) 0.916; (2.469 µM) 0.965; (7.407 µM) 1.24; (22.22 µM) 1.15. Also, the reporter fold induction amounted to 1.19 (66.67 µM) and 1.16 (200 µM).

For the target C_EBP_CIS, the reporter fold induction (0.091 µM) worked out at 1.02; the reporter fold induction (0.274 µM) stood at 0.969; the reporter fold induction (0.823 µM) came to 1.04; the reporter fold induction (2.469 µM) was 1.04; the reporter fold induction (7.407 µM) amounted to 1.12; the reporter fold induction (22.22 µM) was determined as 0.945. The reporter fold induction stood at 1.31 (66.67 µM) and 1.32 (200 µM).

On to PPARd_TRANS, for which the reporter fold induction was 1.05 (0.091 µM); 0.856 (0.274 µM); 0.9 (0.823 µM); 1.11 (2.469 µM); 0.953 (7.407 µM); 1.14 (22.22 µM). The reporter fold induction by setting is: (66.67 µM) 1.27; (200 µM) 1.45.

As to LXRa_TRANS, the reporter fold induction runs as follows: (0.091 µM) 0.858; (0.274 µM) 0.611; (0.823 µM) 1; (2.469 µM) 0.742; (7.407 µM) 0.814; (22.22 µM) 0.638. Further, the reporter fold induction (66.67 µM) worked out at 0.979 and the reporter fold induction (200 µM) worked out at 0.718.
